The list is not random: actives were taken first. Their share in the collection is about 6.5%.
VACV mCherry inh: vaccinia inhibition (mCherry reporter); actives 0.63% (n = 310,000); Vaccinia virus mCherry reporter infection, fluorescence; Potency, µM (highest dose often 36.5 µM), for the others: top-dose activity change, negative = inhibition, actives largely listed as inhibitors; calls by dose curve; tested in A549 cells; note: potency is the fitted concentration of half-maximal effect; nearly all actives have a fitted effect of over 35% in size
LASV entry inh: Lassa virus entry inhibition; Lassa virus pseudotype entry inhibition, cell reporter; Potency, µM (series often up to 37.9 µM), for the others: at the highest dose activity change, negative = inhibition, actives largely listed as inhibitors; actives 1.2% (n = 300,000); calls by dose curve; tested in HEK293 cells; note: potency is the fitted concentration of half-maximal effect; nearly all actives have a fitted effect of over 50% in size
Vaccinia Venus: inhibitors of vaccinia virus (Venus reporter); AID 720580; Vaccinia virus Venus reporter expression, fluorescence; Potency, µM (doses to about 36.5 µM), for the others: top-dose activity change, negative = inhibition, hits mostly inhibitors; actives 0.46% (n = 330,000); calls by dose curve; tested in A549 cells; note: potency is the fitted concentration of half-maximal effect; nearly all actives have a fitted effect of over 30% in size
FMDV antiviral: blocks foot and mouth disease virus; Potency, µM (doses to about 57.9 µM), for the others: at the highest dose activity change, negative = inhibition, most hits filed as inhibitors; actives 1.2% (n = 410,000); FMDV antiviral cell-based qHTS; calls by dose curve; tested in HEK293T cells; note: read-out not given here; potency is the fitted concentration of half-maximal effect; nearly all actives have a fitted effect of over 45% in size
HCMV inh: human cytomegalovirus inhibition | HFF cells, HCMV-luciferase reporter, 72 h; stronger effect = lower value | activity change, negative = inhibition, % at 57.5 µM | actives 4.5% (n = 410,000); in the data active = activity change below about -60%; inconclusive = no clear call, values can overlap the other calls; inactive = above about -39%
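Cell-based, HFFs, 1000 cells/well, 16 h 37C; cpds in DMSO + HCMV-luc, MOI 1 PFU/cell; 72 h 37C; OneGlo luminescence after 5 min RT; norm. to buffer vs Salinomycin 10uM.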
Marburg entry inh: inhibitors of Marburg virus binding or cell entry. AID 540276. Marburg virus pseudotyped entry inhibition, cell reporter. actives 1.8% (n = 300,000). Potency, µM (series often up to 37.8 µM), for inactives: at the highest dose activity change, negative = inhibition, hits mostly inhibitors; calls by dose curve; tested in HEK293 cells; note: potency is the fitted concentration of half-maximal effect
Numbers without * were called inactive; i = inactive; ? = inconclusive; · = no result given; ! = not active in a repeat; [ ] = remark or other dose. % is set by controls: 0 for no effect and ±100 for the full control effect.

SMILES | VACV mCherry inh | LASV entry inh | Vaccinia Venus | FMDV antiviral | HCMV inh | Marburg entry inh
COc1ccc(C=CC(=O)c2c(OC)cc(OC)c(OC)c2O)cc1 | ? | -25% | ? | 18µM* | 0 | ?
COC(=O)c1ccc(OCC(O)CN2CCc3cc(OC)c(OC)cc3C2c2ccccc2)cc1 (stereo not drawn) | ? | ? | -13% | ? | -25 | ?
CC(=O)N1[C@H](C)C=C[C@]1(Cc1ccccc1)C(=O)NCCc1c[nH]c2ccccc12 | -10% | · | -16% | 6% | · | ·
CCN(CC)c1ccc(Nc2nc(Cl)ncc2Br)cc1 | -27% | -11%[46.1 µM] | -6% | ? | ? | ?
CC(C)(CN1CCOCC1)NS(=O)(=O)c1ccccc1 | -27% | 4% | -3% | 2% | -29 | -1%
CC(C)C[C@@H](CNCC(=O)[C@H](CC(=O)O)NC(=O)c1[nH]cnc1C(=O)N[C@H](CN)CC(C)C)NC(=O)c1nc[nH]c1C(=O)N[C@@H](C)C(=O)O | -12% | · | 1% | 0% | -4 | ·
COC(=O)c1ccc(CN2C(=O)C(C)N(C(=O)c3c(F)cccc3F)c3ccccc32)cc1 (stereo not drawn) | · | · | · | ? | -7 | ·
COc1cccc(/C=N/Nc2nc3ccccc3n3cnnc23)c1O | 4.5µM* | ? | ? | 5% | -103* | 8.9µM*
Cc1nc(-c2ccc(NC(=O)c3ccco3)cc2)cs1 | · | · | · | 11µM* | -84* | ·
COc1ccccc1-n1ncc2c(=O)[nH]c(SCC(=O)Nc3cccc(F)c3)nc21 | -8% | -16%[46.1 µM] | -6% | -16% | -36 | ·
CCOc1cc(C=C2C(=O)NC(=O)NC2=O)ccc1OCC(=O)N1CCOCC1 | -14% | 2% | -8% | -11% | -27 | -6%
CC1C(=O)N(Cc2ccc(F)cc2)c2ccccc2N1C(=O)c1c(F)cccc1F (stereo not drawn) | · | · | · | 22µM* | -73* | ·
CCCCCCCn1c2c(c(=N)c3ccccc31)CCC2 | ? | · | ? | 5µM* | -79* | ·
O=C(COC(=O)c1cc2ccccc2cc1O)Nc1cccnc1Cl | -11% | 24% | -8% | 7% | 2 | 13%
Cc1c(C(=O)OCCOc2ccccc2)[nH]c2c1C(=O)CCC2 | -15% | 7.9µM* | -25% | -63% | -79* | ?
COc1cccc(-c2nc(NCc3ccccc3)c3ccccc3n2)c1O | · | · | · | 10% | -3 | ·
FC(F)Sc1ccc(NC(=S)NC2CCCCC2)cc1 | -29% | -3% | -16% | 44% | 7 | -1%
CCn1c(-c2nonc2N)nc2cnc(Oc3cccc(NC(=O)c4ccc(OCCN5CCOCC5)cc4)c3)cc21 | · | 20µM* | · | · | · | ·
NC(=O)c1cc2ccncc2c2ccccc12 | -20% | · | ? | -16% | -99* | ·
Cc1cccc(NC(=O)CSc2nc3ccc(N4C(=O)c5ccccc5C4=O)cc3s2)c1C | · | -3% | · | 17% | 3 | 0%
O=C(Nc1ccncc1)C1CCN(S(=O)(=O)c2cccc(C(F)(F)F)c2)CC1 | · | · | · | -11% | -29 | ·
Cc1ccc(C(=O)NCCCN2CCN(CCCNC(=O)c3ccc(C)cc3)CC2)cc1 | · | · | · | -18% | -38 | ·
O=C(NC(=O)c1ccccc1)Nc1ccccc1 | 0% | ? | -5% | -44% | -3 | 2.8µM*
CN(C)c1ccc(CN(Cc2ccco2)C(=O)COc2ccc(F)cc2)cc1 | -16% | 5.6µM* | -13% | 0% | -26 | ?
COc1ccc(OCCN2CCC(C(=O)NC(c3ccsc3)c3ccccc3C)CC2)cc1 (stereo not drawn) | 16% | · | -22% | -29% | 24 | ·
SMILES | VACV mCherry inh | LASV entry inh | Vaccinia Venus | FMDV antiviral | HCMV inh | Marburg entry inh
CN(C)CCCN(C(=O)C1COc2ccccc2O1)c1nc2cc3c(cc2s1)OCO3 (stereo not drawn) | · | · | · | -15% | 57 | ·
Cc1ccc(NC(=O)NNS(=O)(=O)c2ccc(Br)cc2)cc1 | · | 0% | -9% | -17% | 38 | ?
Cc1cc(O)cc(O)c1/C=N/NC(=O)c1ccc2c(c1)OCCO2 | 2µM* | · | ? | -16% | -100* | ·
CC1(C)CC(=O)C2=C(C1)OC1=C(C(=O)CC(C)(C)C1)C2c1ccc(O)cc1O | · | -87% | · | 6.3µM* | -102* | ?
CN(C)c1ccc(CNS(=O)(=O)c2ccc3[nH]c4c(c3c2)CCCCC4)cc1 | -15% | ? | -8% | 3% | -65* | ·
Cc1ccccc1CN1C(=O)CS/C1=N/N=C/c1ccco1 | -17% | 10µM* | -14% | -15% | 9 | 11%[46.1 µM]
CCCC1=Nc2cc(C(=O)NCCc3ccc(OCC)cc3)ccc2Sc2ccccc21 | ? | ? | ? | ? | ? | -5%[46.1 µM]
COc1ccc(Cc2nccc3cc(OC)c(OC)cc23)cc1OC | ? | ? | ? | 18µM* | -77* | ?
COc1ccc(CNC(=O)CSc2nnc(C)c3c(C)n(-c4ccccc4)nc23)c(OC)c1 | -13% | ? | -13% | ? | -65* | ·
COC(=O)c1ccccc1-c1c2ccc(=N)cc-2oc2cc(N)ccc12 | 167% | 7.9µM* | · | 0% | -97* | ?
O=C(NNC(=O)c1ccccc1OCc1ccccc1)c1ccccc1F | i | -5%[46.1 µM] | 4% | 16% | 132 | -18%[46.1 µM]
Cc1nn(-c2cccc([N+](=O)[O-])c2)c(N)c1-c1ccccc1 | i | -2%[46.1 µM] | 2% | 20% | -61* | ?
COc1cccc(NC(=O)Nc2ccc3nc(N4CCN(C)CC4)cc(C)c3c2)c1 | ? | -12%[46.1 µM] | -21% | 7% | -101* | ·
COc1ccc(Nc2cc(C)nc3ccc(C)cc23)cc1 | -13% | · | -8% | -5% | -33 | ·
Cc1ccccc1CSCCNC(=S)Nc1ccccc1 | i | -24% | -18% | 26% | -83* | ?
O=c1[nH]c(C2CCN(S(=O)(=O)c3ccc4c(c3)OCCO4)CC2)nc2c1nnn2Cc1c(F)cccc1Cl | ? | 6%[46.1 µM] | -21% | 0% | -75* | 16%[46.1 µM]
COc1ccc(C(C)=O)cc1CSc1nnc(Nc2ccc(C)cc2)s1 | ? | ? | -26% | 0% | -61* | ?
COC(=O)[C@@H]1CCCN1Cc1ccc2c(c1)CN(Cc1cccn1-c1ncccn1)CCO2 | -9% | · | -3% | ? | · | ·
CCc1nn2c(N3CCOCC3)cc(C)nc2c1-c1ccccc1 | -4% | · | -17% | -17% | 16 | ·
CCCCNc1c(-c2ccc(Sc3ccc(OC)cc3)cc2)nc2cc(C)ccn12 | ? | · | ? | ? | 29 | ·
CC(CCN1C(Nc2ccccc2)=NC[C@@H]1Cc1ccccc1)c1ccccc1 (stereo partly drawn) | ? | · | -13% | -7% | -61* | ·
CN(Cc1ccc(Cl)cc1)C(=O)c1ccc2ccccc2n1 | -11% | -20%[46.1 µM] | -9% | 8% | -17 | ?
CC1(C)Cc2c(ccc3ccccc23)C(c2cc3ccccc3oc2=O)=N1 | · | 13µM* | · | -11% | -25 | 5.8µM*
Cc1ccc(NC(=O)c2sc(=S)n(-c3cc(C)ccc3F)c2N)cc1 | -7% | -35%[46.1 µM] | -7% | 10% | -63* | 31%[46.1 µM]

Source: PubChem BioAssay
